Consider 61 compounds from paper PMC4336329 (PLoS ONE, 2015).

The whole screen tested about 310,000 compounds, of which about 14,000 (4.5%) showed an effect of 50% or more. The effect is printed as a negative number. The list comes from a sample in which strong results are over-represented; it also holds similar structures and randomly drawn compounds.
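Note: peak tail current of the secondary pulse compared with the same well before compound.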

For the test, the target named is human ether-à-go-go-related gene (hERG) potassium channel (human, UniProt Q12809). The experiment in a line: primary screen, population patch clamp on CHO cells stably expressing hERG; higher = less effect of the substance.
Sequence of human ether-à-go-go-related gene (hERG) potassium channel (Q12809 whole entry, looked up): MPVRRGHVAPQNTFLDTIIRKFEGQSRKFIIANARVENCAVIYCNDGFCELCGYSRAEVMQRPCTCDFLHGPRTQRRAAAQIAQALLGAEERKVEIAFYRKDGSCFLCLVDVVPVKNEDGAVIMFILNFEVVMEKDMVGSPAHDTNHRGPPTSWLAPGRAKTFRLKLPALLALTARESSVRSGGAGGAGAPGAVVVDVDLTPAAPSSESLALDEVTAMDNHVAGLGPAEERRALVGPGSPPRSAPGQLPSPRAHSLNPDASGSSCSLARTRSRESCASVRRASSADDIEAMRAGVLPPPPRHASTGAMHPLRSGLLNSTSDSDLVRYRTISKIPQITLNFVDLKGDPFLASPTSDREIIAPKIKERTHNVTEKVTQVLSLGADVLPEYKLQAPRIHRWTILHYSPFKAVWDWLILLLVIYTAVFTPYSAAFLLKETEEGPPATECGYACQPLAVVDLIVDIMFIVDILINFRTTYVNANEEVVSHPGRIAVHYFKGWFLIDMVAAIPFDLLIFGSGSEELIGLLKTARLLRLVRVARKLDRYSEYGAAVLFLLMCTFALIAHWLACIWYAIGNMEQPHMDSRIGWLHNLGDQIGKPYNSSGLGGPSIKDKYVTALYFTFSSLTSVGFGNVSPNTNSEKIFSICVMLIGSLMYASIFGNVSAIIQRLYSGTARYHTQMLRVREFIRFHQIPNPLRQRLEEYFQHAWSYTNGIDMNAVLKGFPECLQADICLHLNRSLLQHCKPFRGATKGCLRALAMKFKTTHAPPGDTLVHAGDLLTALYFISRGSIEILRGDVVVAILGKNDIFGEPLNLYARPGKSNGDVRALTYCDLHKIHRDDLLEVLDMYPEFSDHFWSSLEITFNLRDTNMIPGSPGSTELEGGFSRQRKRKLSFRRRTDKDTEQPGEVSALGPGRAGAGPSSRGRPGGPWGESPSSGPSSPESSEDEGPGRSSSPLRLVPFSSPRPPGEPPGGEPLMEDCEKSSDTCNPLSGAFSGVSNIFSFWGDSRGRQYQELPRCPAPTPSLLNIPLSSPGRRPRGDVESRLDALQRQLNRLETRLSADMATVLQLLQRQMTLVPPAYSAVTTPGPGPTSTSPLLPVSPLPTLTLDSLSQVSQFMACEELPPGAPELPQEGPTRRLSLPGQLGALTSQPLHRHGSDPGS
As to `C=CCc1ccc(OCCn2nnc3ccccc32)c(OC)c1`, the “hERG current change (%, negative = inhibition) at 10uM” value turned out to be -12.8%. Regarding `C=CCc1ccccc1OCC(O)CN1CCN(c2ccccc2OC)CC1.Cl` (stereo not shown), the “hERG current change (%, negative = inhibition) at 10uM” value is -75.2%. In the case of `Brc1ccc(-c2nnc(-c3ccccc3)c(N3CCSCC3)n2)cc1`, the “hERG current change (%, negative = inhibition) at 10uM” value was 4.62%. Take `COc1cc(Cl)c(C)cc1NC(=O)CSc1nnc(-c2ccco2)n1CC(C)C`: the “hERG current change (%, negative = inhibition) at 10uM” value was -62.1%. To `COCCCNC(=O)CSc1nc2ccccc2c(=O)n1CCCC(=O)NCC1CCCO1` (stereo not shown) belongs -0.988%.

As to `O=C(NCCN1CCOCC1)c1ccc([N+](=O)[O-])cc1[N+](=O)[O-]`, the “hERG current change (%, negative = inhibition) at 10uM” value amounted to -0.151%. Take `Cc1ccc(C)c(S(=O)(=O)N2CCC3(CC2)OCCN3S(=O)(=O)c2cccs2)c1`: the “hERG current change (%, negative = inhibition) at 10uM” value worked out at 5.64%. To `CCC(=O)N(CCc1ccccc1C)Cc1cc2ccc(C)cc2[nH]c1=O` belongs 9.02%; to `O=C(OC(C(=O)Nc1ccc([N+](=O)[O-])cc1Br)c1ccccc1)c1ccccc1` (stereo not shown), 5.91%; to `CCN(CC)CCOC(=O)c1ccc([N+](=O)[O-])cc1.Cl`, -23.1%. To `O=C(CCCc1ccccc1)Nc1ccnn1C1CCN(Cc2ccccn2)CC1` belongs -15.2%. To `O=C(NC1CC2CCCC(C1)N2Cc1ccc(F)cc1)c1ccc(F)cc1` (stereo not shown) belongs -70.8%; to `CCn1c2ccccc2c2cc(/C=N/n3c(C)nnc3C)ccc21`, -25%; to `c1ccc(C(c2ccccc2)c2noc(CN3CCC(c4ccncc4)CC3)n2)cc1`, -32.7%. As to `Cc1sc2ncn(CC(=O)N3CCN(c4ccc(F)cc4)CC3)c(=O)c2c1S(=O)(=O)N1CCOCC1`, the “hERG current change (%, negative = inhibition) at 10uM” value was -64.3%. To `COc1cccc(CNCCc2ccc(F)cc2)c1.O=C(O)C(=O)O` belongs -9.82%; to `O=C(CCN1CCc2ccccc2C1)Nc1ccccc1`, -24.2%; to `Cn1c(N)c(C(=O)COC(=O)/C=C/c2ccc(Cl)cc2)c(=O)n(C)c1=O`, -43.3%. Regarding `c1ccc(Nc2nc(N3CCCC3)nc(N3CCCC3)n2)cc1`, the “hERG current change (%, negative = inhibition) at 10uM” value is reported as 13.1%. As for `OCc1nc2ccccc2n1CCCOc1ccc(Br)cc1`, the “hERG current change (%, negative = inhibition) at 10uM” value is on record as -36.8%. To `CC(C)Oc1cccc(C(=O)C2CCCN(S(=O)(=O)C(C)C)C2)c1` (stereo not shown) belongs -21.7%. With `COc1cc(/C=N/NS(=O)(=O)c2ccc3ccccc3c2)ccc1OCCN1CCOCC1`, the “hERG current change (%, negative = inhibition) at 10uM” value is recorded as -39.5%. To `CCN(CC(=O)NCc1ccc(Cl)cc1)C(=O)COc1ccc(C)cc1C` belongs -78.4%; to `CCCCCn1c(CN2CCCCC2CC)nc2c1c(=O)n(C)c(=O)n2C` (stereo not shown), -44.7%; to `Cc1ccc(CN2CCC(n3nccc3NC(=O)CCCc3ccccc3)CC2)o1`, -20.5%.

Regarding `Cc1cc(C)c(C#N)c(SCc2ccc([N+](=O)[O-])cc2)n1`, the “hERG current change (%, negative = inhibition) at 10uM” value came out at 15.9%. To `Cc1ccc(-c2nc(CSc3nc4ccccc4c(=O)n3C)cs2)cc1` belongs 9.52%. Regarding `CCOc1cccc(CN2CCCC(C(=O)Nc3cccc(-n4cccn4)c3)C2)c1` (stereo not shown), the “hERG current change (%, negative = inhibition) at 10uM” value is -56.3%.

`CCOC(=O)N1CCN(C(=O)C2CCN(S(=O)(=O)c3c(C)cc(C)cc3C)CC2)CC1`: the “hERG current change (%, negative = inhibition) at 10uM” value was determined as -22.9%. To `CCc1ccc(-c2cc(C(=O)O)c3ccccc3n2)s1` belongs 16.9%; to `C[C@H]1CN=C(N(C)C)N1CC1CCCCC1`, 7.73%. `CC1CC(C)CN(C(=S)Nc2ccc(OC(F)F)cc2)C1` (stereo not shown): the “hERG current change (%, negative = inhibition) at 10uM” value came out at -36.6%. Regarding `CC(=O)N1CCC2(CC1)C(C#N)=C(N)OC1=C2C(=O)CC(C)(C)C1`, the “hERG current change (%, negative = inhibition) at 10uM” value was 8.09%. To `COCCCNC(=O)Cn1nnc(-c2ccc(NC(=O)c3ccccc3OC)cc2)n1` belongs 6.89%; to `C=CCn1c(SCC(=O)Nc2ccc(O)cc2)nc2sc(CC)cc2c1=O`, -62.5%; to `CCn1c(=O)n(CCc2ccccc2)c(=O)c2c3c(sc21)CCCC3`, 1.05%.

`COc1ccc(CNCc2ccc3ccccc3c2)c(OC)c1.O=C(O)C(=O)O`: the “hERG current change (%, negative = inhibition) at 10uM” value is reported as -68.3%. To `O=C(Nc1ccccc1N1CCN(C(=O)c2ccc(Cl)cc2)CC1)c1cccc([N+](=O)[O-])c1` belongs -75%. As to `CCCN(Cc1ccccc1)C(=S)Nc1ccc(OC(F)F)cc1`, the “hERG current change (%, negative = inhibition) at 10uM” value came out at -41%.

As for `Cc1ccc(C(=O)CCNc2cccc(Br)c2)o1`, the “hERG current change (%, negative = inhibition) at 10uM” value was 4.71%. To `c1ccc2c(-c3nnc4n3CCCCC4)cc(-c3ccncc3)nc2c1` belongs -48.7%.

As to `CC(=O)c1ccccc1NC(=O)C1CCCN(C(=O)c2ccc(Cl)cc2)C1` (stereo not shown), the “hERG current change (%, negative = inhibition) at 10uM” value is given as -25.6%. To `CCOC(=O)c1cnc2ccc(OCC)cc2c1N1CCN(c2ccccc2)CC1` belongs 13.9%. To `CCCCCc1ccc(-c2ccc(OC)cc2)nc1` belongs 19.7%; to `Cc1cccnc1NC(=O)c1ccc(Cl)c(S(=O)(=O)N2CCCCCC2)c1`, -65.5%. To `CCn1c(=N)c(S(=O)(=O)c2ccc(F)cc2)cc2c(=O)n3ccccc3nc21` belongs -10.5%; to `COc1ccc(NC(=O)CN(C)C(=O)c2cc(S(=O)(=O)N(C)C)ccc2N2CCCC2)cc1`, -13.8%; to `COC(=O)N/N=C(\C)c1ccccc1OC(F)F`, 1.52%.

As for `COCCn1c(=S)[nH]c2cc(C(=O)N(CCO)Cc3ccccc3)ccc2c1=O`, the “hERG current change (%, negative = inhibition) at 10uM” value is 4.32%. For the compound `O=C1CN(C(=O)COC(=O)CNC(=O)c2ccc(Cl)cc2)c2ccccc2N1`, the “hERG current change (%, negative = inhibition) at 10uM” value is listed as -6.75%. To `Cc1c(C(=O)Nc2cc(S(=O)(=O)N3CCOCC3)ccc2N2CCN(C)CC2)oc2ccccc12` belongs -10.8%; to `O=C1C=C(c2cccc3c2oc2ccccc23)CCC1`, -2.35%; to `O=C(O)CCN1C(=O)c2ccc(NC(=O)Cc3ccc(Cl)cc3)cc2C1=O`, 3.94%. To `COc1ccc(Cc2nnc(SCC(=O)Nc3ccc(N4CCOCC4)cc3)n2C)cc1` belongs 8.93%; to `Cc1ccc(NC(=S)NC2CCCC2)cc1C`, 14.8%; to `O=c1cc(C(F)(F)F)nc(SCc2cccc3ccccc23)[nH]1`, 24%. In the case of `CCN(CC)C(=O)N1CCc2ccccc21`, the “hERG current change (%, negative = inhibition) at 10uM” value is given as 0.177%. In the case of `Cc1ccccc1C(=O)NCCNC(=O)c1ccccn1`, the “hERG current change (%, negative = inhibition) at 10uM” value is recorded as 6.75%. To `Cc1ccc(Nc2nc(NCCCN3CCOCC3)nc(N)c2[N+](=O)[O-])cc1C` belongs -5.15%. To `CCC(=O)Oc1ccc(-c2cnc3ccccc3n2)cc1` belongs 13.5%.

Regarding `O=C(c1ccc(=O)[nH]c1)N1CCN(S(=O)(=O)c2cc(C(F)(F)F)ccc2Cl)CC1`, the “hERG current change (%, negative = inhibition) at 10uM” value is reported as -13.4%.
